Bioassay records (PubChem BioAssay)
Only some compounds are listed: those with a hit (about 21% of all), similar ones and a draw of the others.
ELG1 DNA repair – ELG1-dependent DNA repair inhibition; HEK293T ELG1-luciferase reporter, luminescence, 16 h; DNA damage induced by 5-fluorouridine; Potency, µM (series often up to 46.1 µM), most hits filed as inhibitors; hit rate 2.3% among 330,000; AID 504467; also: nearly all actives have a fitted effect of over 55% in size
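Step one: seed 2,000 cells per well. Step two: pin-transfer compound or DMSO alongside 5-fluorouridine. Step three: incubate 16 hr, 37 °C, 5% CO2. Step four: add ONE-Glo, wait 30 min, read luminescence.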
IL1B secr inh – inhibitors of inflammasome signaling (IL-1 beta secretion). THP-1 LPS/ATP IL-1B secretion, AlphaLISA, 16 h; active compounds read low. activity change, % at 57.5 µM. hit rate 4.7% among 360,000. AID 743279; in the data active = activity change below about -50%; inconclusive = mostly about -30% to -49%
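Secreted IL-1B measured by AlphaLISA bead assay after 16 h compound exposure of THP-1 cells; compounds (final up to 57.5 uM) added 1 h before LPS (250 ng/mL) and ATP (1.25 mM) stimulation; lower signal means less secretion.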
RORgamma inh – ROR gamma (mouse) transcription inhibition. Drosophila S2 Gal4-RORgamma UAS-luciferase reporter, 20 h. P51450. Potency, µM (highest dose often 53.6 µM), usual class: inhibitors. hit rate 5.4% among 310,000; also: nearly all actives have a fitted effect of over 60% in size
Target sequence (P51450 whole entry, looked up, the tested form may be a part): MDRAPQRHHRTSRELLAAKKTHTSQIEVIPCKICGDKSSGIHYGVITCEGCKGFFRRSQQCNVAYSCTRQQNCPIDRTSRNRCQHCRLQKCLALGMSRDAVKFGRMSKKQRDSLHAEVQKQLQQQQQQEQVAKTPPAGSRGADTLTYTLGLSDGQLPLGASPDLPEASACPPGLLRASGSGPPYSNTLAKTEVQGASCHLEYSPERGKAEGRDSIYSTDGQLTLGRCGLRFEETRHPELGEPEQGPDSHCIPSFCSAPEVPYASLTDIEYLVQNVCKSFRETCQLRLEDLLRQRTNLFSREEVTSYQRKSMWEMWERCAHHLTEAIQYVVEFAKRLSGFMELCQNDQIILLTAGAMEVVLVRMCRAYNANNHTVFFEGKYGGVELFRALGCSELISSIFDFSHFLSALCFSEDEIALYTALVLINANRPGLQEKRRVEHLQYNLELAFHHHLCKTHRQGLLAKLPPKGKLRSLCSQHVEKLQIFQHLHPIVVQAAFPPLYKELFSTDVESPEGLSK
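Compounds are pin-transferred onto Drosophila Schneider cells expressing a copper-inducible Gal4–ROR gamma transactivation domain fusion. After 1 hr, copper sulfate is added to 700 uM final; luciferase is read 20 hr later.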
DT40 TDP1 CPT – DT40-hTDP1 cell growth loss with CPT; Potency, µM (top dose mostly 46.2 µM), most hits filed as inhibitors; chicken DT40 Tdp1-/-;hTDP1 cells + 20 nM CPT, ATP luminescence, 48 h; AID 686979; hit rate 12% among 420,000; also: nearly all actives have a fitted effect of over 55% in size
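Cell growth measured by CellTiter-Glo luminescence after a minimum 48 h, 37 C compound exposure with 20 nM CPT in Tdp1-knockout DT40 cells stably expressing hTDP1, seeded 400/well; qHTS titration format.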
TDP1 cell noCPT – qHTS for Inhibitors of human tyrosyl-DNA phosphodiesterase 1 (TDP1): qHTS in cells in absence of CPT; DT40 Tdp1-/- hTDP1 cells, no CPT, ATP luminescence, 48 h; Potency, µM (doses to about 46.2 µM), actives largely listed as inhibitors; hit rate 15% among 420,000; AID 686978, 2013; also: nearly all actives have a fitted effect of over 55% in size
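DT40 Tdp1-/-;hTDP1 cells, no CPT (DMSO vehicle only), 400 cells/well; compounds pin-transferred; ≥48 hr, 37 °C; CellTiter-Glo 30 min RT dark, luminescence read.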
Gal4-VP16 FLuc – Gal4-VP16 reporter inhibition counter-screen | AID 2546 | hit rate 3.5% among 310,000 | Potency, µM (series often up to 53.6 µM), actives largely listed as inhibitors | Drosophila S2 Gal4-VP16 UAS-luciferase, luminescence, 20 h;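 also: Gal4-VP16 expression switched on by copper sulfate through the metallothionein promoter; nearly all actives have a fitted effect of over 50% in size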
Hits are given with their value; n = inactive; u = inconclusive; x = no result given; ! = not active in a repeat; [ ] = another dose, or the depositor's remark. Unless noted, calls follow the shape of the dose curve; as a rule, active = well fitted curve in the direction sought with a large enough effect; inconclusive = small, poorly fitted or top-dose-only effect, or another doubt; inactive = no such curve, though single readings can be large; an effect the other way counts as inactive or inconclusive.

SMILES | ELG1 DNA repair | IL1B secr inh | RORgamma inh | DT40 TDP1 CPT | TDP1 cell noCPT | Gal4-VP16 FLuc
COc1ccc(Br)cc1CN(C)C(=O)c1cc(Cl)c2c(c1)OCCO2 | n | n | n | u | 20.6µM | n
Cc1ccc(Cn2cccc2/C=C2/C(=N)N3C=CSC3=NC2=O)cc1 | n | n | 13µM | u | u | u
Cc1cc(C(=O)N/N=C\c2cc(C(C)(C)C)c(O)c(C(C)(C)C)c2)n[nH]1 | n | n | 6.3µM | n | u | 3.5µM
CCCCN1CC(COCc2ccccc2)Oc2cccc(Oc3ccc(F)cc3)c2S1(=O)=O (stereo unspecified) | x | n | x | u | u | x
CC(=O)c1cccc(NC(=O)C(C)OC(=O)C2CCC2)c1 (stereo unspecified) | n | n | n | n | n | n
O=C(CCn1c(=O)c2cccn2c2cccnc21)Nc1ccccc1Br | x | x | x | n | u | x
CC1(C)CC(=O)C(=Cc2cn(-c3ccccc3)nc2-c2ccccc2)C(=O)C1 | x | n | x | 23.1µM | 23.1µM | x
COc1ccc2c(c1)O[C@@H](c1ccc3c(c1)OCO3)[C@H](OC(=O)NS(=O)(=O)c1ccc(F)cc1)C2=O | x | x | n | x | x | n
O=c1cc(-c2ccc(F)cc2)nc(SCc2nc(-c3cccc(C(F)(F)F)c3)no2)[nH]1 | x | x | x | n | n | x
CCOC(=O)c1sc2ncn(CC(=O)Nc3ccc(C)cc3C)c(=O)c2c1C | x | x | x | n | n | x
COCCCNC(=O)/C(C#N)=C/c1c(N2CCN(C)CC2)nc2ccccn2c1=O | n | n | n | n | n | n
CC(=O)OCC(=O)[C@@]1(O)CCC2C3CC(C)C4=CC(=O)C=CC4(C)C3C(O)CC21C (stereo partly specified) | x | x | n | n | n | n
CN(C(=S)Nc1ccc(Oc2ccccc2)cc1)c1ccc(O)cc1 | n | -73 | n | u | u | n
C[C@@H](NC(=O)c1coc(=O)c(Br)c1)c1ccccc1 | u | n | u | 0.46µM | 0.73µM | n
Cn1c(NCCc2ccncc2)nc2cc(-c3cccc(C(F)(F)F)c3)sc2c1=O | x | n | x | u | u | x
Fc1ccccc1-c1n[nH]c(=S)n1CC1CCCO1 (stereo unspecified) | n | n | 11µM | n | n | n
CN(Cc1cccs1)C(=O)c1ccc(Cl)c(S(=O)(=O)N2CCCCCC2)c1 | 20.6µM | n | x | n | u | x
Cc1c(-n2cc(C(=O)c3cc(F)ccc3O)cc(C#N)c2=O)c(=O)n(-c2ccccc2)n1C | n | -56 | n | n | n | n
Cc1ccccc1NC(=O)CCc1c(C)nn(-c2ccc(N3CCCCC3)nn2)c1C | u | n | n | 16µM | 21µM! | n
O=C(c1ccc(COc2ccc3c(c2)CCC3)o1)N1CCN(c2ccccc2)CC1 | x | -72.5 | x | 14.6µM | u | x
CCOC(=O)c1c(-c2ccc(OC)cc2)csc1NC(=O)CCN1C(=O)c2ccccc2C1=O | u | n | n | 16µM | u | n
COc1ccc(CN2CC[C@H]3C=CCc4cccc(c43)C2)cc1 | n | n | x | u | u | x
C(=C\c1ccnc2ccccc12)/c1ccc2ccccc2n1 | x | x | x | 7.1µM | 7.9µM | x
C=C1C(=C/C=C2\CCC[C@]3(C)[C@@H]([C@H](C)CCCC(C)C)CC[C@@H]23)C[C@@H](O)C[C@@H]1O | x | x | x | u | 11µM | x
CCOc1ccccc1-n1c(SCC(=O)NC2CCCC2)nnc1-c1ccoc1C | n | n | n | u | 14µM | n[0.365 µM]
SMILES | ELG1 DNA repair | IL1B secr inh | RORgamma inh | DT40 TDP1 CPT | TDP1 cell noCPT | Gal4-VP16 FLuc
COc1ccc(N(C(=O)c2ccccc2C)S(=O)(=O)c2ccc3c(c2)n(C)c(=O)n3C)cc1 | x | x | x | n | u | x
CCOc1ccccc1C(=O)Nc1ccc2nc3n(c(=O)c2c1)CCCCC3 | n | n | n | u | 2.6µM | n
CCOC(=O)c1ccccc1NC(=O)COC(=O)C(CCSC)NC(=O)COc1ccccc1 (stereo unspecified) | n | n | x | u | n | x
CN(N)C(=S)Nc1ccc(Cl)cc1 | n | n | n | n | n | n
c1ccc(CNc2c3ccccc3nc3ccccc23)cc1 | u | -99.9 | n | 13µM | 18.4µM | n
COc1ccccc1CN1CCCC2(CCN(C(=O)c3cc(C(F)(F)F)cc(C(F)(F)F)c3)CC2)C1 | x | x | n | n | n | n
CCC1CN(CC(=O)NCc2ccc3c(c2)OCO3)Cc2ccc(Cl)cc2O1 (stereo unspecified) | x | x | x | n[9.04 µM] | n | x
Oc1[nH]c(N=C2N=c3ccccc3=N2)c2ccccc12 | u | -98 | 0.5µM | 0.58µM | 0.92µM | 2.5µM
Cn1c(-c2cccc(Br)c2)n[nH]c1=O | u | n | n | n | n | n
CC(C)C(=O)NC(=S)Nc1ccccn1 | n | n | 13µM | n | n | u
O=C(Nc1nccs1)c1ccc([N+](=O)[O-])cc1 | u | n | 8.9µM | n | n | n
